Experimental data reported in PubChem BioAssay AID463173 (ICCB-Longwood Screening Facility, Harvard Medical School, 2010).
Out of some 52,000 compounds screened, about 4,300 (8.3%) were called active. The full list was thinned out, with actives kept by preference. Values without a mark were called inactive. Rule as the data show it: active = survival mostly below about 52% (no sharp cut-off); inactive = mostly above about 56%.

Each molecule was assayed on DeltatarO mutant (assay: S. aureus survival, RN4220 and DeltatarO strains – OD600, teichoic acid synthesis inhibitors, primary screen (AID 463173)). Conditions: S. aureus RN4220 wild type/DeltatarO growth, OD600, 18 h, stronger effect = lower value, screened at 18.75 µg/mL (by protocol).

SMILES	survival
COc1cc(CNCCSc2nnnn2C)ccc1OCc1ccccc1	73%
COc1ccc(S(=O)(=O)NCCc2csc3nc(-c4ccccc4)nn23)cc1OC	72%
O=C(Nc1nccs1)c1ccc(-c2ccc(Cl)cc2)o1	35% (active)
CC(C)Cn1c(=O)c2ccccc2n2c(CCC(=O)Nc3cccc(Cl)c3)nnc12	88%
Cc1ccccc1CN1C(=O)C(O)(CC(=O)c2cccc(Br)c2)c2ccccc21 (stereo not drawn)	71%
Cc1nc(SCc2cc(=O)c3cccc(F)c3[nH]2)n[nH]1	94%
Cc1cccc2nc(-c3cccc(NS(=O)(=O)c4ccccc4)c3)cn12	35% (active)
Cc1cccc(NC(=O)c2cc3c([nH]c2=O)CC(c2ccccc2)CC3=O)c1 (stereo not drawn)	20% (active)
CCc1nnc(SCc2ccc(F)cc2Cl)c2cc3sccc3n12	80%
Cc1ccc(C(C)C)c(OCC(=O)Nc2cc(-c3nc4ccccc4[nH]3)ccc2C)c1	71%
Cc1ccc(N2CCN(c3c(CN4CCCC4)c(=O)oc4ccccc34)CC2)c(C)c1	67%
CCC(C(=O)NCc1ccccc1)n1nc(C)c2sc3ccccc3c2c1=O (stereo not drawn)	70%
COc1ccccc1C(=O)Nc1ccccc1C(=O)OCc1cc(=O)n2ccsc2n1	-5% (active)
CCCCNC(=O)c1cnc2sc(N3CCCCCC3)nn2c1=O	79%
CCOC(=O)C1CCCN(C(=O)c2[nH]c3ccccc3c2Sc2ccc(Cl)cc2)C1 (stereo not drawn)	37% (active)
O=c1n(Cc2cccc(C(F)(F)F)c2)c2ccccc2c2nc(-c3ccccc3)nn12	80%
COc1ccc(-c2nc3ccccc3n3c(-c4cccc(C)c4)c4c(=O)n(C)c(=O)n(C)c4c23)cc1	71%
CCOc1ccc(N2CC(c3nc4ccccc4n3CCOc3ccccc3OC)CC2=O)cc1 (stereo not drawn)	46%
CCc1cccc(CC)c1NC1=NS(=O)(=O)c2ccccc21	70%
Cc1c(C(=O)Nc2cccc(Cl)c2)oc2ccc(S(=O)(=O)N(C)C3CCCCC3)cc12	71%
CCCOc1ccc(Nc2nc(SC)ncc2C(=O)OCC)cc1	65%
Cc1noc(NS(=O)(=O)c2ccc(NC(=O)c3ccc(Br)cc3)cc2)c1C	74%
COC(=O)c1ccc(NC(=O)CCS(=O)(=O)c2ccc(Br)s2)cc1	60%
CCOCCc1nn2c(=O)cc(COC(=O)c3ccc(NC(=O)c4cccs4)cc3)nc2s1	112%

SMILES	survival
CCN(CC)c1cc(C)c2cc(NC(=O)c3cc(OC)cc(OC)c3)ccc2n1	59%
CCOc1ccc(NC(=O)N2CCC(CN3CCC(C)CC3)CC2)cc1	117%
CCCCOC(=O)c1c(C)oc2ccc(NS(=O)(=O)c3ccc(F)cc3C)cc12	10% (active)
Cn1c(=O)c2[nH]c(=S)[nH]c2n(C)c1=O	103%
Cc1ccc(NC2=CC(c3ccccc3F)N(c3ccc(C)cc3)C2=O)cc1 (stereo not drawn)	49%
Cc1cc2oc(C(=O)Nc3ccc(S(=O)(=O)N4CCCCCC4)cc3)cc(=O)c2cc1C	42% (active)
COc1ccc(-c2[nH]c(-c3cccc(OC)c3)nc2SCC(=O)Nc2ccc3c(c2)OCO3)cc1	55%
CCOC(=O)c1c(NC(=O)CCCOc2ccc(Cl)cc2)sc2c1CCC2	17% (active)
CCc1ccccc1NC(=O)Cn1cc(C(=O)c2ccc(Cl)cc2)c(=O)c2ccc(C)nc21	78%
CCC(Sc1nccn1C)C(=O)Nc1cc(C)on1 (stereo not drawn)	90%
CCCCCNC(=O)CCCCCn1c(=O)[nH]c2ccsc2c1=O	81%
CCOC(=O)c1c(NC(=O)c2cc(CC(C)C)on2)sc(C(C)=O)c1C	54% (active)
CC(C)c1nc2ccccc2c(=O)[nH]1	91%
Cc1ccc(-c2nc3ccccn3c2Nc2ccc3c(c2)OCO3)cc1	73%
Cc1ccc(CNC(=O)CSc2ncc(S(=O)(=O)c3ccc(Br)cc3)c(=O)[nH]2)cc1	125%
CCOC(=O)c1ccc(Nc2c(-c3ccc(O)c(OC)c3)nc3nc[nH]n23)cc1	93%
CCCOc1ccc(C(=O)Nc2sc3c(c2C(=O)OCC)CCCCC3)cc1	24% (active)
CCOc1ccccc1NC(=O)CSc1nc2ccccc2nc1N1CCOCC1	4% (active)
CCOc1ccc(NC(=O)CC2C(=O)N(c3ccc(OC)cc3)C(=O)N2C2CCCCC2)cc1 (stereo not drawn)	110%
CCS(=O)(=O)c1nc(S(=O)(=O)c2ccc(C)cc2)c(NCc2ccccc2Cl)s1	81%
Cc1cccc(NC(=O)CSc2nnc3[nH]c(=O)cc(C)n23)c1C	75%
Cc1ccc(Nc2c(-c3ccc(C)s3)nc3ccccn23)cc1	31% (active)
CC(C)(C)C(=O)Nc1ccc(-c2nc3ccc(NC(=O)C(C)(C)C)cc3[nH]2)cc1	105%
Cc1cc(C)cc(OCC(=O)N2CCC(c3nc4ccccc4s3)CC2)c1	85%

SMILES	survival
CCc1ccc(CNC(=O)CN2C(=O)c3cccnc3Oc3ccc(C)cc32)cc1	72%
CCOc1ccc(-c2cnc(NCc3ccc(C(F)(F)F)cc3)n2C)cc1	-3% (active)
CC(C)(C)OC(=O)N1CC=C2C(C#N)=C(N)C(C#N)(C#N)C(c3ccc4c(c3)OCO4)C2C1 (stereo not drawn)	35% (active)
CCc1ccccc1NC(=O)CN(c1ccc(OC)cc1)S(=O)(=O)c1c(C)n[nH]c1C	74%
Cc1ccc(-c2cc3ncc(C(=O)c4cc([N+](=O)[O-])ccc4O)cn3n2)cc1	8% (active)
CCCn1c(NCc2ccccc2F)nc2ccccc21	90%
COc1ccc(NC(=O)Cn2c(=O)n(Cc3ccccc3)c(=O)c3oc4ccccc4c32)cc1Cl	85%
Cc1c(C2=CCN(S(=O)(=O)c3cccc(Cl)c3)CC2)c2ccccc2n1CC(=O)N1CCCC1	75%
CCOc1ccc(CCNC(=O)Cn2c(=O)c3cccn3c3ccc(F)cc32)cc1OCC	74%
COc1cc(C)c(Cl)cc1S(=O)(=O)NCCc1c(C)[nH]c2ccccc12	37% (active)
CCOc1ccc(C(=O)Nc2ccc(S(=O)(=O)N3CCOCC3)cc2)cc1OCC	72%
CCOc1ccc(-n2c(SCC(=O)NCC3CCCO3)nc3c([nH]c4ccccc43)c2=O)cc1 (stereo not drawn)	74%
CCC1(c2ccccc2)NC(=O)NC1=O (stereo not drawn)	98%
Cc1ccc(C)c(CN2C(=O)c3ccccc3S(=O)c3ccc(C(=O)NCCC4=CCCCC4)cc32)c1 (stereo not drawn)	52%
CCOC(=O)c1c(S(=O)(=O)N2CCCC(C(=O)Nc3cccc(C)n3)C2)c(C)n(C)c1C (stereo not drawn)	87%
Cc1ccc(Cl)cc1Nc1nn2c(=O)c3ccc(C(=O)NC(C)c4ccccc4)cc3nc2s1 (stereo not drawn)	105%
COC(=O)c1ccc(Cl)cc1NC(=O)Nc1nnc(N(C)C2CCCCC2)s1	81%
CCc1cccc(C)c1Nc1c(-c2cccc(O)c2)nc2sccn12	105%
O=C(NCc1ccccc1Cl)c1ccc(CS(=O)(=O)c2ccc(Br)cc2)o1	127%
Clc1cccc(CSc2nc(NCCc3ccccc3)c3ccccc3n2)c1	102%
Cc1cccc(C(=O)Nc2ccc3nc(SCC(=O)N4CCCC4)sc3c2)c1	58%
COc1ccc(NC(=O)C2Cc3ccccc3CN2S(=O)(=O)c2ccccc2)cc1OC (stereo not drawn)	94%
CC(C)OC(=O)/C(C#N)=C/c1ccc(-c2ccc(Cl)c(Cl)c2)o1	72%
COc1ccccc1CC(=O)Nc1cccc(C)n1	97%

SMILES	survival
CC(CN=CC1=C(O)CC(C)(C)CC1=O)N=CC1=C(O)CC(C)(C)CC1=O (stereo not drawn)	101%
CCOC(=O)c1ccc(NC(=O)c2cc3c(n(-c4ccc(C)cc4)c2=O)CC(C)(C)CC3=O)cc1	153%
O=C(Cn1c(SCCOc2ccccc2)nc2ccccc21)N1CCOCC1	47%
CCOC(=O)c1ccc(NC(=O)c2csnn2)cc1	104%
O=C(Nc1cccc(F)c1)c1ccc2oc(=O)n(Cc3ccccc3)c2c1	70%
CC(C)CC(C(=O)NCc1ccc(F)cc1)N1Cc2ccccc2C1=O (stereo not drawn)	88%
Cc1ccc(-c2noc(CSc3nnc(C)n3-c3ccc(C)c(C)c3)n2)cc1	75%
COc1ccc(NC(=O)CSc2nnc(-c3ccncc3)n2-c2ccccc2)cc1	77%
CCN1C(C(=O)c2ccccc2)=C(OC(=O)c2ccc(Cl)cc2)c2ccccc2S1(=O)=O	50%
COc1cccc(-n2cc(C(=O)NCc3ccc(C)cc3)c3ccccc3c2=O)c1	81%
Cc1cccc2sc(N(Cc3cccnc3)C(=O)CCOc3ccccc3)nc12	82%
CCc1ccc(-n2nc(CO)c(C(=O)NCCOC)n2)cc1	56%
Cc1cccc(NC(=O)c2c(C)oc3ncn(CC(C)C)c(=O)c23)n1	72%
Clc1ccc(Nc2nc(-c3ccccc3)c3ccccc3n2)c(Cl)c1	72%
COc1ccc(CNC(=O)CCc2nnc3n(C)c(=O)c4sccc4n23)cc1	180%
CCCCNC(=O)CSc1nc2cc3c(cc2c(=O)n1CCCC(=O)NCCc1ccc(OC)c(OC)c1)OCO3	109%
Cc1ccc(NC(=O)c2cc3nc(-c4ccccc4)cc(-c4ccccc4)n3n2)cc1	60%
Cc1cccc(N(C)S(=O)(=O)c2nnc(NC(=O)c3cccs3)s2)c1	26% (active)
CCc1cccc2sc(N3CCN(C(=O)c4cc5ccccc5cc4OC)CC3)nc12	119%
CCc1ccc(C2=NN(CCC(=O)NCCc3ccc(Cl)cc3)C(=O)CC2)cc1	128%
CC(C)C(=O)N1CCC(CN=CC2=C(O)CC(C)(C)CC2=O)CC1	52% (active)
